# Screening data (PubChem BioAssay)
# HEK cytotox: HEK 293 cell cytotoxicity; HEK 293 viability, ATP luminescence (CellTiter-Glo), 48-72 h; Potency, µM (series often up to 115 µM), usual class: inhibitors; 94,000 tested, 6.6% active; also: nearly all actives have a fitted effect of over 60% in size
#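 Luminescence from cellular ATP, measured with CellTiter-Glo, indicates HEK 293 viability. Cells plated at 250 cells/well are treated with compound for 48 or 72 hr at 37 degree Celsius before reagent addition.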
# NIH3T3 tox: NIH 3T3 cell cytotoxicity | 94,000 tested, 4.3% active | Potency, µM (top dose mostly 96.7 µM), usual class: inhibitors | NIH 3T3 viability, CellTiter-Glo ATP luminescence, 48-72 h | AID 1345082; also: nearly all actives have a fitted effect of over 55% in size
#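 Cytotoxicity is measured as loss of cellular ATP: NIH 3T3 cells (400/well) are exposed to compound for 48 or 72 hr at 37 °C, then CellTiter-Glo luminescence is imaged after 10 min at room temperature.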
# HEK293 viab: counter-screen for SNCA expression inhibitors: cell viability | HEK-293-SNCA-luc viability, GF-AFC fluorescence, 24 h | Potency, µM (titrated, usually from 57.1 µM), usual class: cytotoxic | 150,000 tested, 0.12% active; also: nearly all actives have a fitted effect of over 30% in size
#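 Cytotoxicity counterscreen: after 24 h compound treatment of genome-edited SNCA-luciferase HEK-293 cells, live-cell protease substrate GF-AFC read by fluorescence after 30 min; activity scaled between DMSO (0%) and medium-only (-100%), curves Hill-fitted.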
# IP6K1 inhibitor: inhibitors of human IP6K1; AID 1645851; activity change, % (series mostly up to about 58 µM); IP6K1 kinase, ADP-Glo luminescence, 2 h; stronger effect = lower value; 140,000 tested, 0.81% active; Q92551; in the data active = activity change below about -25%
#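 ADP-Glo luminescence measures ADP made by human IP6K1 during a 2 h RT reaction with ATP/IP6 (mix at 1.3 mM/130 uM); top library doses 57.5 and 19.1 uM final.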
# SNCA expr inhib: inhibitors of alpha-synuclein (SNCA) gene expression; 140,000 tested, 0.17% active; AID 1671194; Potency, µM (series often up to 57.2 µM), most hits filed as inhibitors; HEK-293 SNCA-luciferase knock-in, luminescence, 24 h; also: nearly all actives have a fitted effect of over 45% in size
# Luciferase inh: blocks purified firefly luciferase enzyme activity; purified P. pyralis luciferase, luminescence, biochemical; P08659; AID 1347043; Potency, µM (titrated, usually from 115 µM), hits mostly inhibitors; 76,000 tested, 2.5% active; also: nearly all actives have a fitted effect of over 65% in size
# Target sequence (P08659 whole entry, looked up): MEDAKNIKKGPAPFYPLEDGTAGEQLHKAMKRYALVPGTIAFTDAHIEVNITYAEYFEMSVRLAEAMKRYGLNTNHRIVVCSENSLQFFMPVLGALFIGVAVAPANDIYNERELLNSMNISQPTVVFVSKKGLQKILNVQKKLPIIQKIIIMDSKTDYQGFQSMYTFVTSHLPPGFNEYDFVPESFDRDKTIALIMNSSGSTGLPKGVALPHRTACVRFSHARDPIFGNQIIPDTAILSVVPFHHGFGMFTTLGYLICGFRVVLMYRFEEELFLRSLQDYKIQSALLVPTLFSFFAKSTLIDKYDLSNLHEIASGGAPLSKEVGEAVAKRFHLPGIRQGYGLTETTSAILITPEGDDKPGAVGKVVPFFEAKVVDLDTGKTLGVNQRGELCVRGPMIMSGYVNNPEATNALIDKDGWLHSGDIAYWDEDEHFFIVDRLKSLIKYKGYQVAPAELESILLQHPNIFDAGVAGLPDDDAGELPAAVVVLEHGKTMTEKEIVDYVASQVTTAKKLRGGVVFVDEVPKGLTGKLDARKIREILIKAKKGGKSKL
#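 Biochemical qHTS: compound (6-point titration) added to 10uM D-luciferin plus 10uM ATP in Tris acetate pH 7.5 buffer with Mg, Tween-20 and BSA, then purified enzyme at 10nM; light output imaged.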
# Hits are given with their value; - = inactive; ? = inconclusive; . = no result shown; [ ] = dose if it differs, or a comment. Shown are actives, neighbours in structure and some others; about 7.3% of the full set was active somewhere. Unless noted, calls follow the shape of the dose curve; as a rule, active = well fitted curve in the direction sought with a large enough effect; inconclusive = small, poorly fitted or top-dose-only effect, or another doubt; inactive = no such curve, though single readings can be large; an effect the other way counts as inactive or inconclusive.
SMILES,HEK cytotox,NIH3T3 tox,HEK293 viab,IP6K1 inhibitor,SNCA expr inhib,Luciferase inh
COCC(=O)N1CCC(Oc2nccnc2N(C)C)C1 (centres undefined),-,-,-,-,-,-
Cc1ccc(-c2cn3c(n2)CO[C@@H](CNC(=O)c2cccnc2)C3)cc1,-,-,-,-,-,?
Cc1cn2nnc(C(=O)NCc3ccc4c(c3)OCO4)c2c(=O)[nH]1,-,-,-,-,-,40µM
O=C(Nc1ccc(Cl)cc1)c1nc2c(o1)CCN(Cc1ccc(F)cc1F)CC2,?,?,?,-,?,-
Cc1cc(C)c(C)c(S(=O)(=O)NC2CCN(c3ccc(=O)n(CC4CC4)n3)CC2)c1C,31.6µM,?,-,-,?,-
c1cnc2nc(-c3c[nH]c4ccccc34)[nH]c2c1,?,?,-,-,-,45µM
O=C(c1csc(Cc2ccccc2)n1)N1CC[C@H](CO)[C@@H](O)C1,-,-,-,-,-,-
COCCn1ncc(N2CCCC(CC(=O)Nc3ccc(Cl)cc3)C2)cc1=O (centres undefined),?,31.6µM,-,-,-,-
COc1cccc(C(=O)NC2CCCN(Cc3ccc(-c4cc(C)cc(C)c4)cc3)C2)c1 (centres undefined),?,40µM,-[12.5 µM],-,-,.
CCOc1ccc(NC(=O)CCC2CCCN(S(=O)(=O)c3ccc(F)cc3)C2)cc1 (centres undefined),?,-,-,-,-,.
COc1ccc(-c2cc(N3CCCN(C(=O)c4ccccc4)CC3)n[nH]2)cc1,?,-,-,-,-,-
O=C(Nc1ccc(F)cc1)C1CCN(C(=O)c2ncn3c2COC(c2ccc(F)cc2)C3)CC1 (centres undefined),-,-,-,-,-,32µM
CC(C)c1noc(C2Cc3ccccc3N2C(=O)Nc2ccc3c(c2)OCCO3)n1 (centres undefined),?,?,?,-,-,16µM
O=C1Nc2ccccc2CN(CC2CCCCC2)C12CCNC2 (centres undefined),89µM,22µM,?,-,-,.
Cc1ccsc1-c1[nH]nc2ncc(-c3cccnc3)nc12,?,?,-,-,-,-
CCN1C(=O)CCN(C(=O)c2cccs2)CC12CCOCC2,-,-,-,-,-,-
Cc1cc(=O)n(CC(=O)Nc2cccc(Cl)c2)c(N2CCc3ccccc3C2)n1,?,14µM,?,-,?,-
COCc1nnc(C2CC3(CCN(C(=O)c4ccc(OC)c(F)c4)CC3)CN2C)o1 (centres undefined),-,-,-,-,-,.
Cc1noc(C)c1-c1cc2c(cc(C)n2CCN(C)C)c(-c2ccsc2)n1,-,?,-,-,-,-
COCCN1C(=O)c2cccn2CC1CNC(=O)CCc1ccc(OC)cc1 (centres undefined),-,-,-,-,-,.
CN(Cc1cccc(CCN)c1)Cc1cccc2ncccc12,44.7µM,?,-,-,-,-
CCCCn1c(=O)c(C(=O)NCc2cccc(Cl)c2)nc2cccnc21,?,35.5µM,-,-,-,.
Cc1noc(C)c1-c1cc2cc(CO)oc2c(N2CCN(c3ccccn3)CC2)n1,70.8µM,?,-,-,-,-
Cc1ccc(Nc2ccnc(N3CCCC(C(=O)N4CCN(c5ncccn5)CC4)C3)n2)cc1 (centres undefined),20µM,?,-[12.5 µM],-,-,.
COc1ccc(-c2nnc(C[C@@H]3C[C@@H](C(C)C)[C@H](CN(C)CCC#N)C=C3C)o2)cc1,63.1µM,89.1µM,?,-,?,-
SMILES,HEK cytotox,NIH3T3 tox,HEK293 viab,IP6K1 inhibitor,SNCA expr inhib,Luciferase inh
COC1CCCN(c2ncccc2-c2cc(-c3ccccc3)nc3c(C)noc23)C1 (centres undefined),79.4µM,?,?,-,-,-
COc1ccc(-c2noc(CC3CCN(C(=O)c4cc(OC)c(OC)c(OC)c4)CC3)n2)cc1,?,12.6µM,-,-,-,-
Cc1cc2c(-c3ccccc3C)nc(-c3c(C)noc3C)cc2[nH]1,?,?,-,-,-,-
COc1cccc(C(=O)N2CCc3[nH]nc(C(=O)NCCCc4ccccc4)c3C2)c1,?,32µM,-,-,-,-
Cn1cc(CN2CCOC[C@H]2c2nc(C(C)(C)C)co2)c2ccccc21,89µM,?,-,-,-,-
Cc1ccc(CNC(=O)N2CCCC(n3c(C)cnc3C3CCOCC3)C2)cc1 (centres undefined),-,-,-,-,-,-
O=C(NCc1ccc(F)cc1)c1nc(-c2ccc(Cl)nc2)c2ccccn12,-,-,-,-,-,.
CCOC(=O)c1cc2cc(NC(=O)C3=CC(C)(C)Oc4ccc(OC)cc43)ccc2o1,44.7µM,?,.,-,.,.
Cc1nn(-c2ccccc2)c2c1C(C(C)C)N(C1CN(C(=O)NC(C)C)C1)C2=O (centres undefined),?,-,.,-,.,.
COc1ccccc1CN(Cc1ccccc1OC)C[C@@H]1C=C(C)[C@H](Cc2nc3c(C)cccc3[nH]2)C[C@H]1C(C)C,15.8µM,31.6µM,?,-,?,-
CCOc1ccc(C(=O)Nc2cccc(-c3nnc4n3CCCC4)c2)cc1,?,?,-,-,-,25µM
COCCn1nc2n(c1=O)CCN(C(=O)c1cc(F)ccc1F)CC2,-,-,-,-,-,-
COc1cccc(CC(=O)N[C@@H](Cc2ccccc2)C(=O)N2CCCOCCNC(=O)CC2)c1,-,-,-,-,-,-
O=C(N1CCOCC1)N1CCN(c2ccc3nnc(-c4ccccc4)n3n2)CC1,-,-,.,-,.,.
CN(Cc1ccccc1)Cc1nnc(C(=O)N2CCC[C@@H]2c2cccc(F)c2)n1-c1ccccc1,?,?,-,-,-,-
Cc1nc(C(=O)N2CCCC(CCc3cccc(C(F)(F)F)c3)C2)c(C)o1 (centres undefined),25µM,?,-,-,-,-
Cc1ccc(C)c(-c2cc3c(=O)n(CCNC(=O)c4cccc(N(C)C)c4)ccn3n2)c1,?,?,?,-,?,-
CC1(c2ccccc2)N(Cc2ccccc2C#N)C(=O)OC12CCN(Cc1c[nH]c3ccccc13)CC2 (centres undefined),14µM,22µM,-,-,?,-
COc1ccc(C(=O)N2CCCn3nc(C)c(-c4ccccc4-c4ccccc4)c32)cc1,35µM,?,-,-,-,-
CC(C)(C)CC(=O)N[C@H]1C[C@@H](Cc2cc(CN3CCN(c4ccccc4)CC3)on2)C1(C)C,25.1µM,?,-,-,?,-
CCC(O)c1cc2n(n1)CCN(C(=O)c1cnn(-c3ccccn3)c1C)C2 (centres undefined),-,-,-,-,-,-
COc1cccc(-c2cc3c(=O)n(CCNC(=O)C(C)Oc4ccccc4)ccn3n2)c1 (centres undefined),45µM,?,-,-,-,?
